In PubChem BioAssay (EPA / NIEHS):
The source made the active and inactive calls. Rule for the calls: active = hit-call score of the fitted dose curve at least 0.9, where 1 is the maximum; inactive = score below 0.9.

Assays:
[1] = ATG_CRE_CIS: Attagene CIS-FACTORIAL HepG2 Assay for human cAMP Responsive Element (CRE) binding protein 3 (AID 2282926); settings: HepG2 CRE cis-reporter, Attagene multiplexed mRNA; actives raise or lower the signal
In short: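 Human liver HepG2, transient MRTU transfection, 24 h compound exposure. Total RNA → oligo(dT) RT → PCR → 6-FAM primer extension → HpaI cut → CE. Activity called both directions vs DMSO.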

[2] = target: CCAAT/enhancer-binding protein beta (Homo sapiens) (UniProt P17676); experiment: ATG_C_EBP_CIS: Attagene CIS-FACTORIAL HepG2 Assay for human CCAAT/Enhancer Binding Protein (C/EBP) beta (AID 2282927); settings: HepG2 Attagene cis-factorial transcription factor reporter; actives raise or lower the signal
In short: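 HepG2 transiently transfected with multiplexed reporter units under cis-regulatory promoters reporting endogenous C/EBPb activity. After 24 h exposure, reporter mRNA assayed by RT-PCR, fluorescent labelling, HpaI digestion and capillary electrophoresis; bidirectional fitting versus DMSO.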

[3] = ATG_CMV_CIS: Attagene CIS-FACTORIAL HepG2 Assay for human CMV (Internal Marker) (AID 2282928); settings: HepG2 CMV promoter reporter, transcription factor profiling; actives raise or lower the signal;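 note: endpoint acts as a background internal control marker rather than a target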
In short: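 CMV internal-marker background readout in transiently transfected HepG2 cells bearing cis-regulated reporter units. Reporter mRNA is measured 24 h after dosing by RT-PCR and capillary electrophoresis, with bidirectional fitting against DMSO.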

[4] = ATG_DR4_LXR_CIS: Attagene CIS-FACTORIAL HepG2 Assay for human Liver X Receptor (LXR), DR4 submotif (AID 2282929); settings: HepG2 Attagene DR4 cis-reporter, mRNA transcription; actives raise or lower the signal
In short: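 The endpoint is DR4-element-driven reporter transcripts after 24 h chemical exposure of transfected HepG2 cells. These were measured via RT-PCR and capillary electrophoresis, and gain or loss of signal was fitted relative to DMSO controls.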

[5] = target: Aryl hydrocarbon receptor (Homo sapiens) (UniProt P35869); experiment: ATG_Ahr_CIS: Attagene CIS-FACTORIAL HepG2 Assay for human Aryl Hydrocarbon Receptor (Ahr) (AID 2282930); settings: HepG2 AhR cis-factorial reporter transcription; actives raise or lower the signal
In short: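 HepG2 cells transiently transfected with cis-element-driven multiplexed reporter units; endogenous AhR activity read as reporter mRNA 24 h after dosing, via RT-PCR, 6-FAM labelling, HpaI digestion and capillary electrophoresis. Bidirectional fit relative to DMSO.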

[6] = ATG_AP_1_CIS: Attagene CIS-FACTORIAL HepG2 Assay for human Activator Protein 1 (AP-1) (AID 2282931); settings: HepG2 Attagene cis-factorial AP-1 reporter mRNA; actives raise or lower the signal
In short: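 Readout is reporter transcript level from endogenous transcription factor activity, quantified by RT-PCR with fluorescent primer extension and capillary electrophoresis. Transiently transfected HepG2 cells, 24 h exposure. Curves fitted both directions versus DMSO.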

[7] = ATG_BRE_CIS: Attagene CIS-FACTORIAL HepG2 Assay for human Bone Morphogenetic Protein (BMP) Response Element (BRE) (AID 2282933); settings: HepG2 BMP response element reporter, Attagene transcription factor profiling; actives raise or lower the signal
In short: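 A HepG2 multiplex reporter system measured inducible reporter mRNA 24 h post-dosing. Detection: RT-PCR, 6-FAM primer extension, HpaI digestion, capillary electrophoresis. Activity fitted bidirectionally relative to DMSO.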

[8] = target: Transcription factor E2F1 (Homo sapiens) (UniProt Q01094); experiment: ATG_E2F_CIS: Attagene CIS-FACTORIAL HepG2 Assay for human E2F Transcription Factor 1 (AID 2282935); settings: HepG2 Attagene cis-reporter, E2F reporter RNA transcripts; actives raise or lower the signal
In short: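 Measures reporter transcript levels via RT-PCR with capillary electrophoresis detection in HepG2 cells harboring cis-regulated reporter units; 24 h post-dose; bidirectional curve fitting with DMSO as baseline.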

[9] = ATG_E_Box_CIS: Attagene CIS-FACTORIAL HepG2 Assay for human Enhancer Box (E-box) (AID 2282936); settings: HepG2 E-box cis-reporter transcription, actives raise or lower the signal
In short: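 First, HepG2 cells receive multiple cis-regulated reporter constructs by transient transfection. Next, chemicals are applied for 24 h. Finally, reporter mRNA is quantified via RT-PCR and capillary electrophoresis, with DMSO as baseline.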

[10] = ATG_M_61_CIS: Attagene CIS-FACTORIAL HepG2 Assay for M61 Transcription Factor (Internal Marker) (AID 2282937); settings: HepG2 Attagene CIS-FACTORIAL M61 internal marker reporter; actives raise or lower the signal
In short: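 Readout is reporter mRNA by RT-PCR, fluorescent primer extension and capillary electrophoresis, with gain or loss fitted relative to DMSO. Transfected HepG2 cells carrying endogenous-TF-driven cis reporters were exposed to chemicals for 24 hours.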

[11] = ATG_EGR_CIS: Attagene CIS-FACTORIAL HepG2 Assay for human Early Growth Response 1 (EGR1) (AID 2282938); settings: HepG2 Attagene CIS-FACTORIAL EGR reporter mRNA; actives raise or lower the signal
In short: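 After 24 h compound exposure, RNA from reporter-transfected HepG2 cells was reverse-transcribed, PCR-amplified, fluorescently labelled and resolved by capillary electrophoresis. EGR1 reporter transcript changes, up or down, were fitted against DMSO, reflecting endogenous transcription-factor activity.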

[12] = ATG_M_19_CIS: Attagene CIS-FACTORIAL HepG2 Assay for M19 Transcription Factor (Internal Marker) (AID 2282939); settings: HepG2 Attagene CIS-FACTORIAL M19 internal marker reporter; actives raise or lower the signal
In short: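 Chemical-treated HepG2 (24 h) with MRTU constructs; reporter transcripts detected by fluorescent RT-PCR fragment analysis on capillary electrophoresis. Internal background marker, DMSO as baseline.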

[13] = ATG_ERE_CIS: Attagene CIS-FACTORIAL HepG2 Assay for Estrogen Response Element (ERE) (AID 2282940); settings: HepG2 ERE cis-reporter, Attagene RNA transcript; actives raise or lower the signal
In short: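 Human liver cells (HepG2) bearing transiently transfected, promoter-regulated reporter units were exposed 24 h. Reporter mRNA induction was detected by capillary electrophoresis of labelled RT-PCR products and fitted bidirectionally to DMSO.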

[14] = ATG_Ets_CIS: Attagene CIS-FACTORIAL HepG2 Assay for human Erythroblast Transformation Specific (ETS) (AID 2282941); settings: HepG2 ETS cis-reporter transcription, actives raise or lower the signal
In short: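 HepG2 cells transfected with multiple cis-regulated reporter units measuring endogenous ETS-driven transcription, 24 h after dosing. Reporter mRNA quantified by RT-PCR with capillary electrophoresis; bidirectional fit relative to DMSO.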

[15] = target: Hepatocyte nuclear factor 3-beta (Homo sapiens) (UniProt Q9Y261); experiment: ATG_FoxA2_CIS: Attagene CIS-FACTORIAL HepG2 Assay for human Forkhead box A2 (FOXA2) (AID 2282942); settings: HepG2 cis-reporter transcription factor activity, 24 h; actives raise or lower the signal
In short: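 Endogenous transcription factor activity is captured via cis-element-driven reporter transcripts in transfected HepG2. Total RNA taken at 24 h post-dosing; labelled RT-PCR products resolved by capillary electrophoresis. Gain or loss fitted versus DMSO.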

[16] = ATG_FoxO_CIS: Attagene CIS-FACTORIAL HepG2 Assay for human Forkhead box O (FoxO) (AID 2282943); settings: HepG2 Attagene cis-reporter, FoxO element, mRNA; actives raise or lower the signal
In short: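 HepG2 cells transiently transfected with cis-element-driven reporter units report endogenous FoxO activity. After 24 h chemical exposure, reporter mRNA quantified by RT-PCR, fluorescent labeling, HpaI digestion and capillary electrophoresis; bidirectional fit versus DMSO.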

[17] = ATG_GATA_CIS: Attagene CIS-FACTORIAL HepG2 Assay for human GATA Binding Protein (AID 2282944); settings: HepG2 GATA cis-element reporter, Attagene multiplex mRNA; actives raise or lower the signal
In short: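 Transfected cis-reporter HepG2 cells were treated with chemicals for 24 hours. Total RNA was then converted to cDNA, amplified with reporter-specific primers and analysed by fluorescent capillary electrophoresis, using DMSO-treated wells as baseline.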

[18] = ATG_GLI_CIS: Attagene CIS-FACTORIAL HepG2 Assay for human Zinc Finger Protein GLI1 (AID 2282945); settings: HepG2, Attagene cis-factorial reporter mRNA, GLI element; actives raise or lower the signal
In short: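 Transiently transfected HepG2 cells report endogenous transcription factor activity via cis-element-driven reporter units. After 24 h compound exposure, reporter mRNA was measured by RT-PCR with capillary electrophoresis; bidirectional fitting against DMSO baseline.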

[19] = ATG_AP_2_CIS: Attagene CIS-FACTORIAL HepG2 Assay for human Activator Protein 2 (AP-2) (AID 2282932); settings: HepG2 AP-2 cis-reporter, Attagene transcription factor profiling; actives raise or lower the signal
In short: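 Multiplexed mRNA reporter assay in HepG2: cis-regulated units report endogenous factor activity after 24 h treatment. Fluorescence from capillary electrophoresis of RT-PCR products gives the signal, with DMSO as baseline.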

[20] = target: Retinoic acid receptor alpha (Homo sapiens) (UniProt P10276); experiment: ATG_DR5_RAR_CIS: Attagene CIS-FACTORIAL HepG2 Assay for human Retinoic Acid Receptor Alpha (RARE), DR5 submotif (AID 2282934); settings: HepG2 Attagene cis-factorial RARE DR5 reporter, mRNA; actives raise or lower the signal
In short: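 HepG2 cells transiently transfected with multiplexed reporter units; DR5 cis-element drives reporter through endogenous transcription factors. After 24 h dosing, reporter mRNA quantified by RT-PCR, fluorescent labeling, HpaI digestion and capillary electrophoresis; bidirectional fitting versus DMSO.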

Measured: AC50

Chain of Hepatocyte nuclear factor 3-beta (Homo sapiens) (Q9Y261 whole entry, looked up): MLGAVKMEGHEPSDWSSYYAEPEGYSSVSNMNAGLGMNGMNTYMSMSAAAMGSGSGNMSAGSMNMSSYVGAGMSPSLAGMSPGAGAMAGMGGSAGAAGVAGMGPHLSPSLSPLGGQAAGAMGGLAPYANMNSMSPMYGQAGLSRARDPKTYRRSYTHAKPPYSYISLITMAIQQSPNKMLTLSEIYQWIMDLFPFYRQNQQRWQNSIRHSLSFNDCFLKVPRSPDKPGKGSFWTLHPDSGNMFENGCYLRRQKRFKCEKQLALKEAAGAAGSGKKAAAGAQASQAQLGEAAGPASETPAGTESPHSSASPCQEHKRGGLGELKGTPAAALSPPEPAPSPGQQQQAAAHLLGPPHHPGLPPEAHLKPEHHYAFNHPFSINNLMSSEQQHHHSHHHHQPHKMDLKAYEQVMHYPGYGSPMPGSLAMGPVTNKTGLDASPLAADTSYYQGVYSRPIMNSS
Chain of CCAAT/enhancer-binding protein beta (Homo sapiens) (P17676 whole entry, looked up): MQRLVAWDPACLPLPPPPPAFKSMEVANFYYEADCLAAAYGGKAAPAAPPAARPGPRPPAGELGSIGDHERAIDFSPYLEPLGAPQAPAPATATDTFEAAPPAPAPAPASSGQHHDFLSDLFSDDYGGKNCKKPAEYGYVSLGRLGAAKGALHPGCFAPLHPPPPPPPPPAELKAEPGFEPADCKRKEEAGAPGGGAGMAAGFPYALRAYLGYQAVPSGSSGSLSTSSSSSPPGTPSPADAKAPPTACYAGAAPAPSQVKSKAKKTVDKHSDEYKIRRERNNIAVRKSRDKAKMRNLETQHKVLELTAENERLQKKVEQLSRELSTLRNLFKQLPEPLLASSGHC
Chain of Transcription factor E2F1 (Homo sapiens) (Q01094 whole entry, looked up): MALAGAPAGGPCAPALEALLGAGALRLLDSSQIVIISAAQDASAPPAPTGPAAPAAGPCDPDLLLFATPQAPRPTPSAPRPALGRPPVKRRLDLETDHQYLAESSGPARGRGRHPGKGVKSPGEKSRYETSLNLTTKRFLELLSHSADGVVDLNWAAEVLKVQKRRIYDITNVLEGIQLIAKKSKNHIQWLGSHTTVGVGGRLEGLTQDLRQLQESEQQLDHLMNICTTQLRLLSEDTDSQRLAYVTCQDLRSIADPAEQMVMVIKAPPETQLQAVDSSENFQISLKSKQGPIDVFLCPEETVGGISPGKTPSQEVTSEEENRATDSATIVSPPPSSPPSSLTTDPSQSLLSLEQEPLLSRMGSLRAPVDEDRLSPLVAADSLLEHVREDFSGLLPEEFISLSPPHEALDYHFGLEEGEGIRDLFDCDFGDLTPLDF
Chain of Aryl hydrocarbon receptor (Homo sapiens) (P35869 whole entry, looked up): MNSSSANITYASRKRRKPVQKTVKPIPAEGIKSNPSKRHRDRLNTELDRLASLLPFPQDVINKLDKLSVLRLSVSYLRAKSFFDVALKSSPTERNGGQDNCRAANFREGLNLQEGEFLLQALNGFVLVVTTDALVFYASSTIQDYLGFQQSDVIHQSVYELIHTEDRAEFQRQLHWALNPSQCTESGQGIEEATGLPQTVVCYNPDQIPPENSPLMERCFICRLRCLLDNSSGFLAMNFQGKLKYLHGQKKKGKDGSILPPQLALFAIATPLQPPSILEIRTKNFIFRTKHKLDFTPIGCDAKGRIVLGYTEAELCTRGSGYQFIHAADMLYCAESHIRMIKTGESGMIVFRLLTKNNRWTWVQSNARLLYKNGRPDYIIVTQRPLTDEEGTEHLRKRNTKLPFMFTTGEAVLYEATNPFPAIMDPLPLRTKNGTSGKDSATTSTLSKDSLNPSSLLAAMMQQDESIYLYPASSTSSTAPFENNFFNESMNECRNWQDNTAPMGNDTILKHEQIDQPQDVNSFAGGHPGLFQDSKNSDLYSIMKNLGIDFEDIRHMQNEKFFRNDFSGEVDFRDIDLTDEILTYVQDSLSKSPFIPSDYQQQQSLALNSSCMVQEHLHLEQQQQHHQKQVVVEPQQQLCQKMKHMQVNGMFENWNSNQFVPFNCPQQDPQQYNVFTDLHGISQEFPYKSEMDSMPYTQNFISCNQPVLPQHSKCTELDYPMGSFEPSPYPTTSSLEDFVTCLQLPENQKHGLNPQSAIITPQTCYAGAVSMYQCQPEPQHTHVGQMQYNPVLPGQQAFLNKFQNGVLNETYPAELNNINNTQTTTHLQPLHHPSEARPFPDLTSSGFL
Chain of Retinoic acid receptor alpha (Homo sapiens) (P10276 whole entry, looked up): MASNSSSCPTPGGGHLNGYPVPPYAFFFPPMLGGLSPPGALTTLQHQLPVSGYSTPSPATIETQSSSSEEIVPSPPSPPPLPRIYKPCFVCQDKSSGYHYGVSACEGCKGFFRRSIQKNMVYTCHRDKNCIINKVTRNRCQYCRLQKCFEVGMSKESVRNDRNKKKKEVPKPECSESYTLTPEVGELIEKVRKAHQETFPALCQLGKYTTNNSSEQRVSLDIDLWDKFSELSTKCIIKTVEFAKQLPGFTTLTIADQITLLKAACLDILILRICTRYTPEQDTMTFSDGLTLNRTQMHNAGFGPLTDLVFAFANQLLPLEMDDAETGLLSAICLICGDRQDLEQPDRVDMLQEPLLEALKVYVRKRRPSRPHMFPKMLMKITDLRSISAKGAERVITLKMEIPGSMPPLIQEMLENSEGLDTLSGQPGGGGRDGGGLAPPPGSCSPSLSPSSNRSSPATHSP

C=C(C)C(=O)OCc1ccccc1
not listed: [19] | [20]
inactive: all other assays above

O=C(Nc1ccccc1)c1cc([N+](=O)[O-])ccc1Cl
active: [1] 5.81 µM | [4] 100 µM | [5] 18.4 µM | [6] 100 µM | [7] 49.9 µM | [11] 25.1 µM
not listed: [14] | [19] | [20]
inactive: all other assays above

CN(C)c1ccc(O)c2c1C[C@H]1C[C@H]3[C@H](N(C)C)C(=O)C(C(N)=O)=C(O)[C@@]3(O)C(=O)C1=C2O
not listed: [14] | [19] | [20]
inactive: all other assays above

Nc1ccc(S(=O)(=O)O)c(N)c1
not listed: [7] | [20]
inactive: all other assays above

O=C(O)c1cn(-c2ccc(F)cc2)c2cc(N3CCNCC3)c(F)cc2c1=O
not listed: [7] | [13] | [18]
inactive: all other assays above

CC(c1cc2ccccc2s1)N(O)C(N)=O (configuration not stated)
active: [5] 38.2 µM
not listed: [7] | [12] | [15] | [20]
inactive: all other assays above

CC1CCC(C(C)(C)O)CC1 (configuration not stated)
not listed: [7] | [13] | [14] | [20]
inactive: all other assays above

O=C1CCc2ccccc2O1
not listed: [7] | [20]
inactive: all other assays above
